ClpP mod = qHTS Assay for Activators of ClpP | ATP-dependent Clp protease proteolytic subunit (Bacillus subtilis (strain 168)), P80244 | purified B. subtilis ClpP, FRET peptide cleavage, 20 min | Potency, µM (top dose mostly 57.5 µM) | 340,000 tested, 1.9% active; active = well fitted falling curve with a large enough effect; inconclusive = small, poorly fitted or top-dose-only effect; inactive = no such curve, though single readings can be large or run the other way; also: the source files actives as falling curves though it sought activators and does not explain the sign; nearly all actives have a fitted effect of over 65% in size
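Purified B. subtilis ClpP, 10 microg/mL final in Tris/HCl pH8 with KCl, BSA, glycerol and Tween-20, cleaved an Abz/nitrotyrosine-quenched decapeptide. Fluorescence (ex 320, em 430) was read at 0 and 20 min at room temperature. Delta was normalized to 5.8 microM ADEP and DMSO/no-enzyme controls.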
uPA surface inh = qHTS for Inhibitors of Cell Surface uPA Generation. cell surface uPA generation assay, qHTS. Potency, µM (highest dose often 38.3 µM), actives largely listed as inhibitors. 330,000 tested, 0.31% active. AID 540303, 2011; active = well fitted inhibition curve with a large enough effect; inconclusive = small, poorly fitted or top-dose-only effect; inactive = no such curve, though single readings can be large or run the other way; tested in mouse RAW 264.7 cells; also: nearly all actives have a fitted effect of over 55% in size
TCR activator = Activators of T cell receptors: qHTS campaign; 330,000 tested, under 10 active; primary human leukocytes, anti-CD3, IL-2 HTRF, 48 h; Potency, µM (highest dose often 9.22 µM), usual class: activators; AID 504894, 2011
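1) Mix primary human leukocytes, a-CD3 beads and compound. 2) Incubate 48 hr. 3) Add HTRF IL-2 reagents (a-IL-2-K, a-IL-2-d2).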
Sfp inh = qHTS Assay for Inhibitors of Bacillus subtilis Sfp phosphopantetheinyl transferase (PPTase); AID 1490, 2009; 4'-phosphopantetheinyl transferase ffp (Bacillus subtilis), Q9F4F7; Potency, µM, actives largely listed as inhibitors; Biochemical Sfp PPTase activity, qHTS; 310,000 tested, 3.5% active;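 also: the enzyme is Sfp with the accession as filed and its product quenches rhodamine fluorescence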
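Sfp 15 nM + cpd, 15 min RT; start w/ rhodamine-CoA 5 uM, BHQ-2-YbbR 12.5 uM (final); 50 mM Hepes pH 7.6, 10 mM MgCl2, 0.01% NP-40, 0.01% BSA; read 525/598 nm at 0 and 30 min.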
Each line names hits and unclear results; the compound was inactive in the other large screens. In the library only some 4.2% were active in any assay of this set; here they are far more common. Unless noted, calls follow the shape of the dose curve; as a rule, active = well fitted curve in the direction sought with a large enough effect; inconclusive = small, poorly fitted or top-dose-only effect, or another doubt; inactive = no such curve, though single readings can be large; an effect the other way counts as inactive or inconclusive.

Cc1cc(C)nc(NC(=O)/C=C/c2ccccc2Cl)n1	none
COc1ccc(N2Cc3cccc(C(=O)Nc4ccc(C(C)C)cc4)c3C2=O)cc1	none (no result: uPA surface inh, TCR activator, Sfp inh)
COC(=O)c1cc(-c2ccccc2)sc1N	Sfp inh 40µM
c1cncc(-c2cncnc2NC2CCNCC2)c1	none (no result: ClpP mod, uPA surface inh, TCR activator)
CC1CCc2[nH]c3ccc(C(=O)N(C)CC(=O)Nc4ccccc4Br)cc3c2C1 (stereo not given)	ClpP mod 16µM (no result: Sfp inh)
CCOC(=O)c1c(NC(=O)CSc2n[nH]c(-c3ccco3)n2)sc(C)c1C	none
C#CCNC(=O)c1cc(-c2ccccc2)sc1N	none (no result: uPA surface inh, TCR activator, Sfp inh)
CC(=O)Nc1nonc1-c1nnc(SCC(=O)Nc2ccc(C)cc2)n1-c1ccccc1	none (no result: uPA surface inh, TCR activator, Sfp inh)
O=C(O)c1ccc(NNC(=S)Nc2cc(C(F)(F)F)ccc2Cl)cc1	Sfp inh 89µM (no result: ClpP mod)
O=C1NC(=Nc2ccccc2)S/C1=C\c1ccccc1	none
O=C(OCC(=O)N(Cc1ccccc1)Cc1ccccc1)c1ccccc1NCCO	none (no result: ClpP mod, Sfp inh)
COc1ccc(C(=O)NCc2ccccn2)cc1	none
COc1ccc(/C=C/C(=O)NCC(=O)N2CCC(N(C)CCN3CCOCC3)CC2)cc1OC	none
Cc1c(C(=O)N2CCC(C(=O)Nc3ccc(F)c(Cl)c3)CC2)sc2nc[nH]c(=O)c12	none (no result: uPA surface inh, TCR activator, Sfp inh)
COc1ccccc1-c1ccc(/C=C2/C=C(CC(C)C)OC2=O)o1	ClpP mod 35.5µM, Sfp inh 50.1µM
COC(=O)COc1cccc2c(=O)n(CC(=O)NCc3ccc(F)cc3)ccc12	ClpP mod inconclusive, uPA surface inh 0.63µM
O=C1CCCC2=C1C(c1ccc(O)c(O)c1)c1c(ccc3ncccc13)N2 (stereo not given)	Sfp inh 7.9µM (no result: ClpP mod)
COc1ccc2oc(=O)c(C(=O)NCC3CCCO3)cc2c1 (stereo not given)	ClpP mod 28µM
Cc1cc(C2=NNC(=NC3CC3)SC2)c(C)n1-c1ccccc1F	uPA surface inh 1.6µM, Sfp inh 45µM
Cc1cc(NC(=O)CSc2sc3c(O)cc(=O)[nH]c3c2C#N)ccc1Br	Sfp inh inconclusive (no result: ClpP mod)
COc1cc(N(C)C)c(OC)cc1/C=C1\C=Cc2ccccc21	none (no result: uPA surface inh, TCR activator, Sfp inh)
COc1ccc2[nH]c(=O)c(CN(CCCN3CCOCC3)C(=O)NCc3ccccc3)cc2c1	ClpP mod 15.8µM
CC(C)c1ccc(NC(=O)CN2C(=O)CCc3cc(S(=O)(=O)N4CCOCC4)ccc32)cc1	none (no result: uPA surface inh, TCR activator, Sfp inh)
COC(=O)c1ccccc1NC(=O)N[C@@H](C)C(=O)OC	ClpP mod 28µM
COc1ccc(-n2c(CN3CCOCC3)nc3ccc([N+](=O)[O-])cc3c2=O)c(OC)c1	Sfp inh inconclusive
CCOC(=O)C1CCCN(CC(=O)Nc2c(C(=O)OC)[nH]c3ccc(C)cc23)C1 (stereo not given)	ClpP mod 32µM (no result: TCR activator)
COc1cc(Cl)c(C)cc1Nc1ncnc2c1nc1n2CCCC1	none (no result: uPA surface inh, TCR activator, Sfp inh)
Cc1cc(NC(=O)CN2CCC(C)CC2)no1	Sfp inh 40µM
COc1ccc(CCNC(=O)COC(=O)CCC(=O)c2ccc(F)cc2)cc1OC	ClpP mod 32µM (no result: uPA surface inh)
COc1ccc(N2CCN(S(=O)(=O)CCNC(=O)c3ccc(OC(C)C)cc3)CC2)cc1	none (no result: uPA surface inh, TCR activator, Sfp inh)
O=S(=O)(NCc1ccccc1)c1ccc(Cl)cc1	none (no result: TCR activator)
COc1ccccc1NC(=O)C1=C(C)Nc2c(C(=O)Nc3ccc(F)cc3)cnn2C1c1ccc(Cl)cc1 (stereo not given)	ClpP mod 28µM (no result: uPA surface inh, TCR activator, Sfp inh)
C[C@@H]1CN([C@@H](C)CO)C(=O)c2cccc(NS(C)(=O)=O)c2O[C@H]1CN(C)CC1CCCCC1	none (no result: Sfp inh)
Cc1sc2ccccc2[n+]1CCC(C)S(=O)(=O)[O-] (stereo not given)	Sfp inh 44.7µM
C[C@H](NC(=O)CNC(=O)[C@@H](NC(=O)[C@H](Cc1ccccc1)NC(=O)CNC(=O)CNC(=O)[C@@H](N)Cc1ccccc1)[C@@H](C)O)C(=O)N[C@@H](CCCN=C(N)N)C(=O)N[C@@H](CCCCN)C(=O)N[C@@H](CO)C(=O)N[C@@H](C)C(=O)N[C@@H](CCCN=C(N)N)C(=O)N[C@@H](CCCCN)C(N)=O	none (no result: ClpP mod, uPA surface inh, TCR activator)
CCCOc1ccc(-c2nc(C#N)c(N3CCN(CC)CC3)o2)cc1	ClpP mod 28µM
Cc1ccc2c(c1)c1c3n2CCN=C3CCC1	none
COc1ccc(CN=C2NN=C(c3ccccc3)CS2)cc1	Sfp inh 45µM (no result: ClpP mod, TCR activator)
CCn1c(CSc2nc3ccccc3[nH]2)nc2cc(C(=O)O)ccc21	ClpP mod 35.5µM
CSc1ccccc1NC(=O)CN(C)CC(=O)NCc1ccccc1	none (no result: TCR activator)
CCOC(=O)C(C)Oc1cccc2c(=O)n(CC(=O)NCc3ccccc3)ccc12 (stereo not given)	none (no result: ClpP mod)
COc1ccc(CC(=O)Nc2sc3c(c2C(=O)Nc2ccc(C)cc2)CCCCC3)cc1	none (no result: uPA surface inh, TCR activator, Sfp inh)
O=C(NCc1ccccc1)c1ccc2nc(-c3ccco3)c(-c3ccco3)nc2c1	Sfp inh 7.08µM
Cc1ccc(NC(=O)Cc2nc(COC(=O)Cc3cccc(C(F)(F)F)c3)cs2)cc1	none (no result: Sfp inh)
COc1ccccc1CN(Cc1cc2cc3c(cc2[nH]c1=O)OCCO3)Cc1nnnn1Cc1ccco1	ClpP mod 28.2µM, Sfp inh 12.6µM (no result: uPA surface inh)
CCOC(=O)Cc1cc(-c2ccc(OC)cc2)nc2ccc3ccccc3c12	ClpP mod 8.91µM, Sfp inh inconclusive
CCCS(=O)(=O)c1c(S(=O)(=O)CCC)c2c(C)cccn2c1C(=O)N/N=C/c1cc(O)cc(O)c1	uPA surface inh 11.2µM
Cc1c(NC(=O)CN2CCN(c3ccc(O)cc3)CC2)c(=O)n(-c2ccccc2)n1C	Sfp inh 22.4µM
Cc1ccc(NC(=O)Nc2nnc(N3CCCC3)s2)c(C)c1	none (no result: uPA surface inh, TCR activator, Sfp inh)
CCOC(=O)c1c(C)[nH]c(CCC(=O)Nc2cc(C)ccc2OC)c1C	none (no result: uPA surface inh, TCR activator, Sfp inh)
COc1ccccc1CN1CCN(C(CC(C)C)c2nnnn2Cc2cccs2)CC1 (stereo not given)	Sfp inh 89µM
Cc1ccc2oc(=O)c(/C=C(\O)C(C)(C)C)nc2c1	Sfp inh 56µM
COc1ccc(NC(=O)c2csc(Cc3ccc(Cl)cc3)n2)cc1	none
Cc1ccc(-c2cc3nc(-c4ccccc4)cc(N)n3n2)cc1	ClpP mod 25µM
CCOC(=O)COc1cccc2c(=O)n(CC(=O)NCc3ccc4c(c3)OCO4)ccc12	uPA surface inh 1µM
O=[N+]([O-])c1ccc2c(c1)N([O-])C1(CCCCC1)[N+]2=O	Sfp inh 7.1µM (no result: ClpP mod)
CC(C)(C)OC(=O)N/N=C/c1cccn1-c1ccc([N+](=O)[O-])cc1	none (no result: ClpP mod)
O=C1NC2=C(CCc3ccccc32)C(c2ccc(Br)cc2)N1 (stereo not given)	ClpP mod 28.2µM
CCn1c(SCC(=O)N(C)CC(=O)Nc2ccc(OC)cc2)nnc1-c1ccco1	none (no result: Sfp inh)
CCOC(=O)/C=C/c1ccc2c(c1)S(=O)(=O)N(C1CCCC1)[C@H]2CC(=O)OCC	none (no result: uPA surface inh, TCR activator, Sfp inh)
Cc1nn(-c2ccc(F)cc2)c(-n2cccc2)c1C(=O)NCCCN1CCN(c2cccc(Cl)c2)CC1	none (no result: uPA surface inh, TCR activator, Sfp inh)
Cc1cccc(N2C(=O)C(Cl)=C(N3CCOCC3)C2=O)c1	Sfp inh 3.5µM
COC(=O)COc1cccc2c(=O)n(CC(=O)N3CCCCC3)ccc12	none
CN(CC(=O)Nc1ccc(Cl)cc1)C(=O)CCc1nc2sc3c(c2c(=O)[nH]1)CCCC3	ClpP mod 32µM (no result: Sfp inh)
O=[N+]([O-])c1ccc(-c2cnc(NO)nc2)cc1	Sfp inh 56.2µM

High-throughput results from PubChem.
